Records with an inconclusive call do not appear. Calls of active or inactive are those of the source. Unless noted, calls come from the whole dose curve; as a rule, active = well fitted curve in the direction sought with a large enough effect; inconclusive = small, poorly fitted or top-dose-only effect, or another doubt; inactive = no such curve, though single readings can be large; an effect the other way counts as inactive or inconclusive.

The nature of experiment [1]: qHTS to identify inhibitors of the type 1 interferon - major histocompatibility complex class I in skeletal muscle: primary screen against the NCATS Mechanism Interrogation Plate v5.0 (MIPE) Libary (AID 1347411).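 For activity change, negative = inhibition: plate controls were vehicle for no effect and reference inhibitor for full effect.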 Note: nearly all actives have a fitted effect of over 65% in size. An outline of the steps:
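Immortalized human C25cl48 myoblasts with HiBit knocked into endogenous HLA-B*08:01 were stimulated with 4.0 ng/ml IFN-beta and exposed to compounds (11-point 1:3 titration, top 46 uM final) for 24 hrs at 37 C; HiBiT lytic luminescence measured.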

Experiment [2] is described as follows: Primary qHTS for inhibitors of nuclear receptor binding SET domain protein 2 (NSD2) in an isogenic RCH-ACV NSD2 p.E1099K mutant (9B) (AID 1645876). Note: nearly all actives have a fitted effect of over 70% in size. On the technique in general: qHTS replaces the single test concentration by a dilution series.
Experiment [3] in a line: Primary qHTS for inhibitors of nuclear receptor binding SET domain protein 2 (NSD2) in an RCH-ACV wild type WT cells (2C) (AID 1645877). Note: nearly all actives have a fitted effect of over 70% in size.
In experiment [4] the target is Glutathione peroxidase 1 (Homo sapiens) (UniProt P07203). Description: Primary qHTS Assay for Inhibitors of Recombinant Selenoprotein Glutathione Peroxidase 1 (GPX1) (AID 1845191). Note: nearly all actives have a fitted effect of over 65% in size. A digest of the protocol:
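10 nM GPX1 + cpd, 30 min RT; start w/ 1 mM GSH, 0.5 mM cumene hydroperoxide, 0.5 mM NADPH, 100 nM GR, 0.01% BSA; buffer 50 mM Tris-HCl pH 7.5, 2 mM EDTA, 150 mM NaCl; Fl 340/450, 0 & 15 min.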

Experiment [5] has as its target Phospholipid hydroperoxide glutathione peroxidase GPX4 (Homo sapiens) (UniProt P36969). Description: Primary qHTS Assay for Inhibitors of Recombinant Selenoprotein Glutathione Peroxidase 4 (GPX4) (AID 1845192). For activity change, negative = inhibition: % is set by controls: 0 for no effect and ±100 for the full control effect. Note: nearly all actives have a fitted effect of over 65% in size. Particulars: outcome: dose series up to 50 µM unless noted. A digest of the protocol:
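NADPH consumption, followed by fluorescence at 340/450 nm between 0 and 15 min, reports GPX4 activity via coupled glutathione reductase (100 nM). Enzyme 200 nM was pre-exposed to compound 30 min; 0.5 mM cumene hydroperoxide and 1 mM GSH served as substrates.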

The nature of experiment [6]: qHTS drug screen for cell cycle checkpoint inhibitors in PARPi-resistant BRCA-mutant ovarian cancer cell lines. (AID 1963452; calls by dose curve). The settings on record: PEO1/OlaR viability, CellTiter-Glo luminescence, 96 h; for Z-AUC: stronger effect = lower value. A digest of the protocol: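 PEO1, PEO4 and PEO1/OlaR ovarian cancer cells, 600 per well, exposed 96 h at 37C to a dilution series. Viability read by CellTiter-Glo luminescence, normalized to DMSO and empty wells; activity summarized as Z-AUC.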

The nature of experiment [7]: qHTS assay to identify inhibitors of the type 1 interferon - major histocompatibility complex class I in skeletal muscle: Counter screen cell viability and HiBit confirmation (AID 1347412). For activity change, negative = inhibition: % is set by controls: 0 for no effect and ±100 for the full control effect. For all read-outs here: nearly all actives have a fitted effect of over 60% in size. The settings on record: iHSKM muscle cells + IFN-b, HiBiT or CellTiter-Glo, 24 h; for Potency: HiBiT; for activity change, negative = inhibition: Viability, at 45.9 µM (top of the series). A digest of the protocol:
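After 24 h with human IFN-beta (4 ng/ml) and compound titrations (top 46 uM final, 1:3, 12 points), HLA-B HiBit myoblasts were lysed for either Nano-Glo HiBiT luminescence or CellTiter Glo viability on paired plates.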

[8] abbreviates: measured here: PEO1 parental Z-AUC.
Potency is the fitted concentration of half-maximal effect.

Sequence of Glutathione peroxidase 1 (Homo sapiens) (P07203 whole entry, looked up): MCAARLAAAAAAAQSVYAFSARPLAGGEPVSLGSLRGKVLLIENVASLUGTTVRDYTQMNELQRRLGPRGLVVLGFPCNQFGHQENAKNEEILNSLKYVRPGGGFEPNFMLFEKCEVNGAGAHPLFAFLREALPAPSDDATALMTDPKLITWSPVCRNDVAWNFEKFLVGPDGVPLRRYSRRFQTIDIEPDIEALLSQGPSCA
Sequence of Phospholipid hydroperoxide glutathione peroxidase GPX4 (Homo sapiens) (P36969 whole entry, looked up): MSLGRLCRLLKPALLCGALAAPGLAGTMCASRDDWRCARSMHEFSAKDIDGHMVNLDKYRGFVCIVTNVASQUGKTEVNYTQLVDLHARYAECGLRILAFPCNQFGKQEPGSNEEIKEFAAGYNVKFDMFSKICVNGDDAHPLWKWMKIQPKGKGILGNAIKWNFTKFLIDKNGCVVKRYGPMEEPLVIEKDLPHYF

For `Nc1nc(F)nc2c1ncn2C1OC(COP(=O)(O)O)C(O)C1O` (stereo not given), the Potency entry in experiment [1] is “inactive”. Besides, the Potency in experiment [2] was 2.95 µM (active).
As for `C[C@@H]1CC(=O)Nc2cccc(-c3cnn(C(C)(C)C)c3)c2N1`, the Potency entry in experiment [1] and in experiment [4] was “inactive” each time. In addition, the Potency was 6.61 µM (active) in experiment [2] and 5.9 µM (active) in experiment [3].
Regarding `C=C1CCC2[C@](C)(CO)C(O)CC[C@]2(C)C1C/C=C1/C(=O)OCC1O` (stereo not given in full), the figures for the Potency in experiment [1], in experiment [2] and in experiment [3] were 13.1 µM (active), 7.42 µM (active) and 7.42 µM (active), respectively. The Potency result in experiment [4] and in experiment [5] was “inactive” throughout. Also, the Z-AUC in experiment [6] is 0.689 (inactive); in experiment [6] (setting [8]), -0.31; in experiment [6] (measured here: PEO4 Z-AUC), -0.312.
As to `CC(=O)NCC(=O)N1[C@@H]2CC[C@H]1c1ccc(Nc3ncc(C(F)(F)F)c(NC4CCC4)n3)cc12`, the Potency is 4.66 µM (active) in experiment [1], 0.59 µM (active) in experiment [2], 0.166 µM (active) in experiment [3] and 3.13 µM (active) in experiment [7]. The Potency entry in experiment [4] and in experiment [5] was “inactive” throughout. Moreover, the Z-AUC is -0.104 (inactive) in experiment [6], -0.113 in experiment [6] (setting [8]) and -0.17 in experiment [6] (measured here: PEO4 Z-AUC). Further, the activity change, negative = inhibition in experiment [7] is -29.6% (inactive).
As for `CO[C@H]1/C=C\C=C(\C)C(=O)NC2=CC(=O)C(NCCN(C)C)=C(C[C@@H](C)C[C@H](OC)[C@H](O)[C@@H](C)/C=C(/C)[C@@H]1OC(N)=O)C2=O`, the Potency in experiment [1] is 0.0466 µM (active); in experiment [2], 0.332 µM (active); in experiment [3], 0.235 µM (active); in experiment [6], 0.219 µM (active); in experiment [7] it was 0.0176 µM (active). In addition, the Potency result in experiment [4] and in experiment [5] was “inactive” throughout. Moreover, the Z-AUC in experiment [6] (setting [8]) is -2.33; in experiment [6] (measured here: PEO4 Z-AUC), -1.76.
Turning to `Cc1c[nH]c2nc(Nc3ccc(N4CCN(C)CC4)c(F)c3)nc(-c3cccc(CC#N)c3)c12`, the Potency in experiment [1] is 2.34 µM (active); in experiment [2], 0.525 µM (active); in experiment [3] it was 0.332 µM (active); in experiment [7], 1.76 µM (active). Besides, in experiment [4], the Potency entry is “inactive”. In addition, the values for the Z-AUC in experiment [6], in experiment [6] (setting [8]) and in experiment [6] (measured here: PEO4 Z-AUC) were -0.269 (inactive), -0.34 and -0.115, respectively.
Consider `Cc1[nH]c(/C=C2\C(=O)Nc3ccc(S(=O)(=O)Cc4c(Cl)cccc4Cl)cc32)c(C)c1C(=O)N1CCC[C@@H]1CN1CCCC1`, for which the Potency in experiment [1] is 5.23 µM (active); in experiment [2], 6.61 µM (active); in experiment [3], 5.25 µM (active); in experiment [7] it was 22.2 µM (active). Also, the Potency result in experiment [4] and in experiment [5] was “inactive” in each case. For the same compound, the Z-AUC in experiment [6] was 0.541 (inactive); in experiment [6] (setting [8]), 0.565; in experiment [6] (measured here: PEO4 Z-AUC), 0.0929.
For `CN(C)CCN1C(=O)c2cccc3cc(NC(N)=O)cc(c23)C1=O`, the Potency is 7.39 µM (active) in experiment [1], 2.35 µM (active) in experiment [2], 1.86 µM (active) in experiment [3] and 17.6 µM (active) in experiment [7]. Moreover, in experiment [4], the Potency result was “inactive”. Also, the results for the Z-AUC in experiment [6], in experiment [6] (setting [8]) and in experiment [6] (measured here: PEO4 Z-AUC) were -0.63 (inactive), -1.2 and -1.08, respectively. Moreover, in experiment [7], the activity change, negative = inhibition was -14% (inactive).
With `O=C(/C=C\n1cnc(-c2cc(C(F)(F)F)cc(C(F)(F)F)c2)n1)NNc1cnccn1`, the results for the Potency in experiment [1], in experiment [2] and in experiment [3] were 7.39 µM (active), 2.63 µM (active) and 2.09 µM (active), respectively. Also, the Potency result in experiment [4] and in experiment [5] was “inactive” throughout. The Z-AUC in experiment [6] was -0.586 (inactive); in experiment [6] (setting [8]), -2.16; in experiment [6] (measured here: PEO4 Z-AUC) it was -1.63.
Turning to `O=C(/C=C/c1cccnc1)NCCCCC1CCN(C(=O)c2ccccc2)CC1`, the Potency entry in experiment [1], in experiment [4] and in experiment [5] was “inactive” throughout. Moreover, the Potency in experiment [2] is 0.0019 µM (active); in experiment [3], 0.0047 µM (active); in experiment [6], 0.0436 µM (active). Moreover, the figures for the Z-AUC in experiment [6] (setting [8]) and in experiment [6] (measured here: PEO4 Z-AUC) were -2.84 and -2.61, respectively.
On to `COC1=C2C[C@H](C)C[C@H](OC)[C@H](O)[C@@H](C)/C=C(/C)[C@H](OC(N)=O)[C@@H](OC)/C=C\C=C(\C)C(=O)NC(=CC1=O)C2=O`, for which the Potency was 2.94 µM (active) in experiment [1] and 0.0279 µM (active) in experiment [7]. Moreover, the Potency entry in experiment [2], in experiment [3] and in experiment [4] was “inactive” throughout. The Z-AUC is 0.322 (inactive) in experiment [6], 0.489 in experiment [6] (setting [8]) and 0.496 in experiment [6] (measured here: PEO4 Z-AUC).
For the compound `NC(=O)/C(=C/n1cnc(-c2cc(C(F)(F)F)cc(C(F)(F)F)c2)n1)c1cncnc1`, the Potency in experiment [1] is 3.3 µM (active); in experiment [2], 0.417 µM (active); in experiment [3] it was 0.235 µM (active); in experiment [7], 1.57 µM (active). Also, the Potency result in experiment [5] was “inactive”. In addition, the Z-AUC in experiment [6] was -0.773 (inactive); in experiment [6] (setting [8]), -2.06; in experiment [6] (measured here: PEO4 Z-AUC), -1.68.
Turning to `Cc1nnn(C)c1-c1cnc2c3ccc(C(C)(C)O)cc3n([C@H](c3ccccc3)C3CCOCC3)c2c1`, the Potency result in experiment [1] is “inactive”. The Potency in experiment [2] was 0.0074 µM (active); in experiment [3] it was 0.0093 µM (active); in experiment [4], 18.3 µM (active); in experiment [5] it was 16.1 µM (active); in experiment [6], 0.549 µM (active). For the same compound, the Z-AUC in experiment [6] (setting [8]) is -1.84; in experiment [6] (measured here: PEO4 Z-AUC), -2.14.
In the case of `O=C(NO)c1cnc(N2C[C@H]3C[C@@H]2CN3c2cc(C(F)(F)F)ccn2)nc1`, the Potency was 4.66 µM (active) in experiment [1], 2.95 µM (active) in experiment [2] and 2.95 µM (active) in experiment [3]. In addition, the Potency result in experiment [4] and in experiment [5] was “inactive” in each case. For the same compound, the Z-AUC in experiment [6] is -1 (inactive); in experiment [6] (setting [8]) it was -1.23; in experiment [6] (measured here: PEO4 Z-AUC) it was -1.32.
With `COc1cc(OC)c(/C=C/S(=O)(=O)Cc2ccc(OC)c(OP(=O)(O)O)c2)c(OC)c1`, the Potency result in experiment [1], in experiment [4] and in experiment [5] was “inactive” each time. In addition, the results for the Potency in experiment [2], in experiment [3] and in experiment [6] were 0.0372 µM (active), 0.0332 µM (active) and 0.049 µM (active), respectively. Also, the Z-AUC in experiment [6] (setting [8]) is -2.04; in experiment [6] (measured here: PEO4 Z-AUC), -2.09.

Values taken from PubChem BioAssay (NCATS).
